Measured values reported in PubChem BioAssay.
For part of these data: Measured potencies and affinities stand elsewhere. Activity calls are given as the source filed them. Unless noted, how the calls were made is not given here.

Tests used:
[1] = biological target: Calcium-dependent protein kinase 1 (Plasmodium falciparum (isolate 3D7)) (UniProt P62344); assay: PfCDPK1 kinase inhibitors, biochemical, TCAMS library (AID 1159585; cut-off not given, nearly all actives have IC50 up to about 0.98 µM;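 further: inhibitors leave more ATP so luminescence rises with inhibition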); conditions: recombinant PfCDPK1, Kinase-Glo ATP depletion luminescence
Calcium-dependent protein kinase 1 (Plasmodium falciparum (isolate 3D7)), sequence (P62344 whole entry, looked up): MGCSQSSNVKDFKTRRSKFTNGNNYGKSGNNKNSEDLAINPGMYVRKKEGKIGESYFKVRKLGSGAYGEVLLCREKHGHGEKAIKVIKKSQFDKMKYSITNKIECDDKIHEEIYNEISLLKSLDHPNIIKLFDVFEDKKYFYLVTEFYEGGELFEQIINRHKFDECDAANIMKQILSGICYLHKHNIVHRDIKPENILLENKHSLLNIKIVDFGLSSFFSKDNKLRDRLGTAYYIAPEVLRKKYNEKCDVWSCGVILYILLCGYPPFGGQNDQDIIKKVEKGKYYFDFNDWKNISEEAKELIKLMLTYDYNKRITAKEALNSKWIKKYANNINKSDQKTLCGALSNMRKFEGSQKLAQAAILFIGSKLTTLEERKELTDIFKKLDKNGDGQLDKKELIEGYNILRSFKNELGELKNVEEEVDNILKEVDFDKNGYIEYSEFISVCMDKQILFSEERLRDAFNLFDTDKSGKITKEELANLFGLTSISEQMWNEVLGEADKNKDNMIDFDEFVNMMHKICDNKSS

[2] = biological target: Plasmodium falciparum protein kinase 6 (PK6, PF3D7_1337100) (UniProt Q8IDW1); assay: PfPK6 kinase inhibitors, biochemical, TCAMS library (AID 1159586); conditions: recombinant PfPK6, Kinase-Glo ATP depletion luminescence
Plasmodium falciparum protein kinase 6 (PK6, PF3D7_1337100), sequence (Q8IDW1 1-305): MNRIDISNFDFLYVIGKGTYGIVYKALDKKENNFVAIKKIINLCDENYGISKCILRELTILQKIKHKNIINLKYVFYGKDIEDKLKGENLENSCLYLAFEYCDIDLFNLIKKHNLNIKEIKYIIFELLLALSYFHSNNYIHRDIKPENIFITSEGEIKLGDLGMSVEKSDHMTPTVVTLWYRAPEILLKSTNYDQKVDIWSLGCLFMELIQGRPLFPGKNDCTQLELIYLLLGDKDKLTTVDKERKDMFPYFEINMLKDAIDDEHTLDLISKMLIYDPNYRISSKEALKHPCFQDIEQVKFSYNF

[3] = biological target: Protein kinase 7 (PK7), Plasmodium falciparum 3D7 (PF3D7_0213400) (UniProt Q7YTF7); assay: inhibition of Plasmodium PK7 catalytic activity – biochemical, TCAMS antimalarial set, Kinase-Glo luminescence (AID 1159587); conditions: recombinant PfPK7, Kinase-Glo ATP depletion luminescence
Protein kinase 7 (PK7), Plasmodium falciparum 3D7 (PF3D7_0213400), sequence (Q7YTF7 1-343): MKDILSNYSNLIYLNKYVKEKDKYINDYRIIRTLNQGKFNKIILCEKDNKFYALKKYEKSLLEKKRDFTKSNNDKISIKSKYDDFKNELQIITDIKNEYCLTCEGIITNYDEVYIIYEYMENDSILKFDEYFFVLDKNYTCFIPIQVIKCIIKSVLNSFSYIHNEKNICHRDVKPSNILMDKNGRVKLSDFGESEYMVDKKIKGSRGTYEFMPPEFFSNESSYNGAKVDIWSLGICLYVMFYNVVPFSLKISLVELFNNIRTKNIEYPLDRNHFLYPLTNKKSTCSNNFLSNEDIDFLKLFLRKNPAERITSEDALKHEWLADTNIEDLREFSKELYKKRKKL

[4] = biological target: Calcium-dependent protein kinase 4 (Plasmodium falciparum (isolate 3D7)) (UniProt Q8IBS5); assay: PfCDPK4 kinase inhibitors, biochemical, TCAMS library (AID 1159588; cut-off not given, nearly all actives have IC50 up to about 0.91 µM); conditions: recombinant PfCDPK4, Kinase-Glo ATP depletion luminescence
Calcium-dependent protein kinase 4 (Plasmodium falciparum (isolate 3D7)), sequence (Q8IBS5 whole entry, looked up): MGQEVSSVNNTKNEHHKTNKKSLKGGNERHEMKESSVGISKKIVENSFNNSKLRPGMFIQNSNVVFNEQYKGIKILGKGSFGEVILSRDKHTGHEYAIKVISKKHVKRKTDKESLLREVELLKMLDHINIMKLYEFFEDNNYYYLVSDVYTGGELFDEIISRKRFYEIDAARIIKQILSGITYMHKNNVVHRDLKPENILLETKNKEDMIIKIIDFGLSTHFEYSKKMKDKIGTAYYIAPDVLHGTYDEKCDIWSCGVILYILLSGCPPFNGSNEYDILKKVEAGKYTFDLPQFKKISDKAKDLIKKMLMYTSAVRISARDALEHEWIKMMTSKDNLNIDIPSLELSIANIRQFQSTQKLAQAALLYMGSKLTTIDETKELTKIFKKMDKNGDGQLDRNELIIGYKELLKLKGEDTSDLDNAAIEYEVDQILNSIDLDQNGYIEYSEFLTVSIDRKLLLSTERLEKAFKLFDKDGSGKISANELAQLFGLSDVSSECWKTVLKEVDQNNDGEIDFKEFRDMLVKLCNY

Measured: outcome

CN(C)c1nc(N/N=C/c2cc(Cl)ccc2O)nc(Nc2ccc(F)cc2)n1
inactive: all assays above

Nc1cc(/C=C/c2ccc(O)cc2)nc2ccccc12
inactive: all assays above

CN(C)C(=S)N/N=C/c1cccc(O)c1O
inactive: all assays above

CCC[C@@H]([C@H](CC(C)C)C(=O)N[C@@H](CCCCNC(=O)OCc1ccccc1)C(=O)Nc1ncccn1)N(O)C=O
inactive: all assays above

N=C(N)c1ccc(/C=C/c2ccc(C(=N)N)cc2O)cc1
inactive: all assays above

CN(C)c1cc(N/N=C/c2cc(Cl)ccc2O)nc(N(C)C)n1
inactive: all assays above

c1cc2nc(CCCCc3nc4ccc(C5=N[C@@H]6CCCC[C@@H]6N5)cc4[nH]3)[nH]c2cc1C1=N[C@@H]2CCCC[C@@H]2N1
inactive: all assays above

CC[C@@H]([C@H](CC(C)C)C(=O)N[C@@H](CCCCNC(=O)OCc1ccccc1)C(=O)Nc1ccccn1)N(O)C=O
inactive: all assays above

Cc1cc(C)c2c(c1)/C(=N/O)CCN2
inactive: all assays above

O=C(N/C=N/c1cc([N+](=O)[O-])c(-c2ccncc2)n1-c1ccccc1)c1cccc(O)c1
inactive: all assays above

Oc1ccc2ccccc2c1/C=N/Nc1nc(Nc2ccccc2)nc(N2CCOCC2)n1
inactive: all assays above

Cc1cccc2[nH]c(-c3cccc(-c4ccc(NC(=O)Cc5ccc[n+]([O-])c5)cc4)c3)nc12
inactive: all assays above

C=CC[C@@H](C[C@H](O)[C@H](Cc1ccccc1)NC(=O)c1ccc(-c2cccnn2)cc1)C(=O)NC1CCCCC1
inactive: all assays above

O=C(N/C=N/c1cc([N+](=O)[O-])c(-c2cccnc2)n1-c1ccc(O)cc1)c1ccccc1
inactive: all assays above

COc1cc(/C=N/Nc2ccnc3cc(Cl)ccc23)ccc1O
inactive: all assays above

COc1ccc2nc(/N=C(\N)NC(=O)Nc3ccccc3)nc(C)c2c1
inactive: all assays above

CCC[C@@H]([C@H](CC1CCCCC1)C(=O)N[C@H](C(=O)Nc1nccc(N)n1)C(C)(C)C)N(O)C=O
inactive: all assays above

COc1cc(-c2nc(-c3ccc4c(c3)CC/C4=N\O)c(-c3ccncc3)[nH]2)ccc1OCCN1CCCCC1
inactive: all assays above

O=C(Cc1ccc[n+]([O-])c1)Nc1cccc(-c2cccc(-c3nc4ccc(F)cc4[nH]3)c2)c1
inactive: all assays above

CO[C@H](C)[C@H](NC(=O)[C@@H](CC(C)C)[C@H](CCC(F)(F)F)N(O)C=O)C(=O)Nc1nccs1
inactive: all assays above

CC1CCC(C[C@H](C(=O)N[C@@H](CCC(=O)N2CCCCC2)C(=O)Nc2nccs2)[C@H](C(C)C)N(O)C=O)CC1 (some centres undefined)
inactive: all assays above

C=CC[C@@H](C[C@H](O)[C@H](Cc1ccccc1)NC(=O)c1ccc(-n2cccn2)cc1)C(=O)NC1CCCCC1
inactive: all assays above

COc1cc(/C=C(\C2=NC(=O)CS2)c2nc3cccnc3n2C)ccc1O
inactive: all assays above

COc1ccc(Nc2nc(N/N=C/c3cc(Br)ccc3O)nc(Nc3ccc([N+](=O)[O-])cc3)n2)cc1
inactive: all assays above

C/C(=N\NC(N)=O)C1=C(O)C(c2ccccc2)N(C2CCCCC2)C1=O (centres undefined)
inactive: all assays above

O=[N+]([O-])c1ccc(-c2nc3ccc(C4=N[C@@H]5CCCC[C@@H]5N4)cc3[nH]2)cc1
inactive: all assays above

O=[N+]([O-])c1ccc(Nc2nc(N/N=C/c3cc(Cl)cc(Cl)c3O)nc(Nc3ccccc3)n2)cc1
inactive: all assays above

Cc1cccc2[nH]c(-c3cccc(-c4cccc(NC(=O)Cc5ccc[n+]([O-])c5)c4)c3)nc12
inactive: all assays above

NC(N)=N/N=C/c1c[nH]c2ccc(-c3ccccc3)cc12
inactive: all assays above

COc1cc(-c2nc(-c3ccc4c(c3)CC/C4=N\O)c(-c3ccncc3)[nH]2)ccc1OCCN1CCN(C)CC1
inactive: all assays above

O=C1C=CC(=C2NC(c3ccccc3)=C(c3ccc4oc5ccc(C6=C(c7ccccc7)NC(=C7C=CC(=O)C=C7)N6)cc5c4c3)N2)C=C1
inactive: all assays above

CN(C)C[C@H](O)[C@H](c1ccccc1)c1ccc(Cl)cc1
inactive: all assays above

C/C(=N\O)C1=C(O)C(c2ccccc2)N(c2ccccc2)C1=O (centres undefined)
inactive: all assays above

O=C(Cc1ccc[n+]([O-])c1)Nc1cccc(-c2cccc(-c3nc4ccc(C(F)(F)F)cc4[nH]3)c2)c1
inactive: all assays above

c1cc2nc(CCCCCc3nc4ccc(C5=N[C@H]6CCCC[C@H]6N5)cc4[nH]3)[nH]c2cc1C1=N[C@H]2CCCC[C@H]2N1
inactive: all assays above

Nc1c2c(nc3ccccc13)/C(=C/c1ccc(O)cc1)CCC2
inactive: all assays above
